According to PubChem BioAssay AID1851 (National Center for Advancing Translational Sciences (NCATS), 2009):
In all, about 16,000 compounds went through this assay and about 5,700 (36%) were called active. About 24% were inconclusive and are not listed. The list shows a part of the results. A number with no mark means an inactive call. Calls follow the shape of the dose curve; as a rule, active = well fitted curve in the direction sought with a large enough effect; inconclusive = small, poorly fitted or top-dose-only effect, or effect the other way; inactive = no such curve, though single readings can be large or run the other way.
% is scaled to controls: 0 for no effect and ±100 for the full control effect.

These molecules were tested against Cytochrome P450 1A2 (Homo sapiens) (UniProt P05177) (assay: Cytochrome panel assay with activity outcomes). Conditions: recombinant CYP, pro-luciferin dealkylation, luminescence, p450-cyp1a2; series mostly up to 57.1 µM.
Cytochrome P450 1A2 (Homo sapiens), sequence (P05177 whole entry, looked up): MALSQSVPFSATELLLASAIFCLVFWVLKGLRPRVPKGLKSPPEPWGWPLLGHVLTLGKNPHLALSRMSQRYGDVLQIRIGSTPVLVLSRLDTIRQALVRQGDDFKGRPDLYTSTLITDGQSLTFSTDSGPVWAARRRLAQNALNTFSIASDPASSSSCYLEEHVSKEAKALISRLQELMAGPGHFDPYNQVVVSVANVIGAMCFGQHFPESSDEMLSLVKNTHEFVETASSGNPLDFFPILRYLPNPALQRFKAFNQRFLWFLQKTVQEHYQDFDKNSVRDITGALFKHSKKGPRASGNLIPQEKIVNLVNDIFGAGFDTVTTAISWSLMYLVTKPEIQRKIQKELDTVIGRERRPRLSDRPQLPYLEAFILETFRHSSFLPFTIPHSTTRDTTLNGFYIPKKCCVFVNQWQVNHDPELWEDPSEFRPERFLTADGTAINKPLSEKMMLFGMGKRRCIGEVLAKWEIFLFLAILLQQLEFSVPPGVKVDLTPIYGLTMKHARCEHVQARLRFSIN
In the case of `Cn1c(SC2=CS(=O)(=O)c3ccccc32)nc2ccccc21`, the AC50 was 6310 nM (active).
For `CC1CN(C(=O)COc2ncnc3ccccc23)CC(C)O1` (stereo not given), the AC50 was “inactive”.
With `COc1cccc(-c2cncnc2NC2CCNCC2)c1` the AC50 was “inactive”.
In the case of `S=C(Nc1ccccc1)Nc1ccc(OCc2ccccc2)cc1`, the AC50 was 5620 nM (active).
For `Cn1c(N/N=C/c2c[nH]c3ccccc23)nc2ccccc21`, the AC50 was 1000 nM (active).
For `CN(C)Cc1ccccc1-c1cc(Nc2ccccc2)ncn1`, the AC50 was 15800 nM (active).
With `Cc1cc(NC(=O)c2ccccc2Cl)c(C(C)C)cc1O` the AC50 was 3550 nM (active).
`N#Cc1cccc(-c2cc(NCc3ccccc3)ncn2)c1` was tested, and the AC50 was 1000 nM (active).
`O=C1CCCC=C1[C@H](O)c1ccc([N+](=O)[O-])cc1` gave an activity, negative = inhibition of -7.01% [at 11.4 µM].
`CC1Cc2ccccc2N1C(=O)CN1C(=O)COc2ccccc21` (stereo not given) was tested, and the AC50 was “inactive”.
For `Cc1ccc(C(=O)Nc2ccc(C(=O)/C=C/c3cccs3)cc2)cc1`, the AC50 was “inactive”.
`COc1ccc2[nH]cc(CCNc3ccnc(-c4ccccc4C)n3)c2c1` was tested, and the AC50 was 316 nM (active).
`Cn1c(CN2CCOCC2)nnc1SCc1ccccc1` was tested, and the AC50 was “inactive”.
For `C=CCNc1oc(/C=C/c2ccccc2)nc1C#N`, the AC50 was 3550 nM (active).
`COc1ccc(-n2c(SC)nc(O)c(Cc3ccccc3)c2=O)cc1` was tested, and the AC50 was “inactive”.
With `O=C1c2ccccc2C(=O)N1CCCSc1ccccc1` the AC50 was 1000 nM (active).
With `CCN(CC)S(=O)(=O)c1ccc2c3c(cccc13)C(=O)S2` the AC50 was 1260 nM (active).
In the case of `O=c1sc2ccccc2n1CCCOc1ccccc1`, the AC50 was 15800 nM (active).
`Cc1ccc(S(=O)(=O)N(Cc2ccccc2)c2ccccc2C(=O)NCc2ccco2)cc1` was tested, and the AC50 was “inactive”.
In the case of `Cc1c(N2C(=O)CS/C2=N\N=C\c2ccc(Cl)cc2)c(=O)n(-c2ccccc2)n1C`, the AC50 was “inactive”.
For `COc1ccccc1N1CCN(CCCCNS(=O)(=O)c2cccc3c(N(C)C)cccc23)CC1`, the AC50 was “inactive”.
For `c1ccc(Nc2nc(-c3ccoc3)nc3ccccc23)cc1`, the AC50 was 200 nM (active).
`COc1cccc([C@@H]2Oc3ccc(OC)cc3/C(=N/OC[C@@H](O)COCc3ccco3)[C@@H]2O)c1` was tested, and the activity, negative = inhibition was -3.42% [at 11.4 µM].
For `COCC(=O)N1CCC2(CCCN(Cc3ccccc3OC)C2)CC1`, the AC50 was “inactive”.
For `O=C(CCN1C(=O)c2ccccc2C1=O)NC(=S)Nc1cccc(Cl)c1`, the AC50 was 3160 nM (active).
In the case of `CC[C@H](Cc1c(I)cc(I)c(N)c1I)C(=O)O`, the AC50 was 12600 nM (active).
For `Cc1noc(C)c1C(=O)OCC(=O)NC(c1ccccc1)c1ccccc1`, the AC50 was “inactive”.
`c1ccc2c(Nc3ccncc3)nc(-c3ccoc3)nc2c1` was tested, and the AC50 was 158 nM (active).
For `COC(=O)c1ccc(NC(=O)c2cc3sccc3n2C)cc1`, the AC50 was 8910 nM (active).
For `O=C(CCc1nc2ccccc2c(=O)[nH]1)OCC(=O)N1CCN(S(=O)(=O)c2ccccc2)CC1`, the AC50 was “inactive”.
